Bioassay records deposited in PubChem by The Scripps Research Institute Molecular Screening Center.
Most compounds without a hit are left out; they make up all but 4.8% or so of the library.
DAX1 inh-1: DAX1 (NR0B1) inhibitors, primary screen, cell-based, HEK293, Gal4-DAX1, luciferase luminescence; Nuclear receptor subfamily 0 group B member 1 (Homo sapiens), P51843; HEK293 Gal4-DAX1 luciferase reporter; inhibition, % at 6.75 µM; 0.99% of 340,000 active; AID 504766, 2011;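 active = inhibition above the mean over all tested compounds plus 3 SD, cut at about 4.2% in these data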;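 note: 0% = DAX1-transfected cells with DMSO and 100% = empty-vector control cells with DMSO; inhibition shows as a rise in luminescence from relieved DAX1 repression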
Target sequence (P51843 207-470 limits assumed): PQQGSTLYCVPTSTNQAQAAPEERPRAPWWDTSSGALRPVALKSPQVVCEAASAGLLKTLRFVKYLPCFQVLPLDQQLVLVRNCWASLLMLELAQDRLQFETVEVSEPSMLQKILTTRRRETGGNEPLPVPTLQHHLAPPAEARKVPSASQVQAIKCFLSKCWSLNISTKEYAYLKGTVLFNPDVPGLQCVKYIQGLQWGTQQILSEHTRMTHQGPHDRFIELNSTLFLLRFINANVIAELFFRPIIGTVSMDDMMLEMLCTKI
ssDAF12 agonist: S. stercoralis DAF-12 nuclear receptor activators, primary screen, cell-based, luminescence, HEK293, GRIP1 co-expression, lit1-tk-luc; activation, % at 6.8 µM; 1% of 370,000 active; Nuclear hormone receptor DAF-12 (Strongyloides stercoralis); HEK293 ssDAF-12/GRIP1 lit1-tk-luc reporter; % of 3 µM dafachronic acid response;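 active = activation above the mean over all tested compounds plus 3 SD, cut at about 0.9% in these data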;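 note: 0% = DMSO-only wells and 100% = 3 µM delta7-dafachronic acid wells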
hcDAF-12 act: H. contortus DAF-12 nuclear receptor activators, primary screen, cell-based, luminescence, HEK293, lit1-tk-luc reporter. HEK293 hcDAF-12 lit1-tk-luc reporter; 0% DMSO, 100% Δ7-dafachronic acid. activation, % at 6.8 µM. 1.4% of 370,000 active. AID 652067, 2013;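 active = activation above the mean of all tested compounds plus 3 SD, cut at about 5.5% in these data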;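 note: 100% = response to 3 µM Δ7-dafachronic acid high control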
DAX1 inh-2: DAX1 (NR0B1) inhibitors on StAR promoter, primary screen, cell-based, luminescence, SF-1 (NR5A1), full-length DAX-1 | inhibition, % at 6.8 µM | AID 652010, 2013 | 1.1% of 370,000 active | HEK293T StAR-luciferase reporter, SF-1/DAX-1 repression relief;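 active = inhibition above the mean over all tested compounds plus 3 SD, cut at about 3.6% in these data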;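 note: 0% = DAX-1 cells with DMSO and 100% = cells lacking DAX-1 with DMSO; higher inhibition means more luminescence from relief of DAX-1 repression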
SMARCA2 act: SMARCA2 (BRM) function activators, primary screen, cell-based, luminescence, high throughput | activation, % at 9.1 µM | 1% of 370,000 active | MG213 cells, MMTV-luciferase reporter, dexamethasone, overnight; in the data active = activation above about 7.8%;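 note: 0% = vehicle wells and 100% = reference activator wells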
hgDAF12 agonist: H. glycines DAF-12 receptor agonists, primary screen, cell-based, luminescence, HEK293, GAL4 fusion, UAS-luciferase | HEK293 GAL4-hgDAF12 UAS-luciferase reporter, agonist luminescence; normalized to butyrate control | activation, % at 6.8 µM | 1.8% of 370,000 active;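 active = activation above a cutoff set at the mean of all screened compounds plus 3 SD, cut at about 10% in these data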;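 note: 0% = DMSO wells and 100% = sodium butyrate wells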
* = called active by the depositor; . = not tested or not shown.

SMILES	DAX1 inh-1	ssDAF12 agonist	hcDAF-12 act	DAX1 inh-2	SMARCA2 act	hgDAF12 agonist
Cc1onc(-c2ccccc2)c1C(=O)N1CCCc2ccccc21	-1	1.0*	0	1	-4	1
Cc1cc(C)nc(SC(C(=O)O)c2ccccc2)n1 (stereo not drawn)	0	-1	1	0	-4	1
COc1cc(NC(=O)c2csc3c2CCCC3)ncn1	3	0	0	3	4	12*
O=c1cc(CSc2ccccc2)nc(-c2ccncc2)[nH]1	0	-1	-2	0	-1	2
O=C(CN1CCN(CC(=O)Nc2ccccc2F)CC1)Nc1ccc2c(c1)OCCO2	1	-1	-1	-1	3	2
CCNc1ccc(S(=O)(=O)N2CCOCC2)cc1NCC(=O)Nc1cccc(Br)c1	0	-1	-2	0	-3	4
C=CCn1c(SCC(=O)N2CCCC2)nc2c([nH]c3ccccc32)c1=O	0	1.0*	6.3*	1	-2	1
CNC(=S)NNC(=O)c1cccn(Cc2cccc(C(F)(F)F)c2)c1=O	-1	-1	-2	0	-2	-3
Nc1ccc(Oc2cc(N)cc(Oc3ccccc3)c2)cc1	4.6*	-1	4	1	3	5
c1ccc(-c2nc(-c3ccccn3)no2)cc1	-4	-1	6.4*	3	-2	3
CSc1nc2ccc(S(=O)(=O)N3CCCCC3)cc2s1	0	-1	0	1	1	1
CCN(CC(=O)Nc1ccc2c(c1)OCCO2)C(=O)C(C)Oc1ccc(F)cc1 (stereo not drawn)	-1	-1	-1	-1	-3	-2
CCOc1ccc(-c2cn3ccccc3n2)cc1[N+](=O)[O-]	2	0	1	1	4	11*
CC(C)(C)NC(=O)c1ccccc1-c1nc2ccccc2s1	0	1.6*	1	-1	1	0
COC(=O)c1c(C)[nH]c(C=O)c1-c1ccccc1	.	-1	0	0	2	0
COc1cc(C)c(CN2CCC(n3nccc3NC(=O)C3CC3)CC2)cc1C	1	-2	-1	-2	-1	-2
Cc1ccc(-c2nc3c(c(=O)c4ccccc4n3C)c(=O)n2-c2ccc(F)cc2)cc1	1	0	5.6*	0	-3	0
O=C(Nc1ccc(Cl)c(Cl)c1)N1CCC(N2CCCCC2)CC1	1	-2	-1	1	0	0
CC1CCCCC1NC(=O)c1cc2ccccc2o1 (stereo not drawn)	0	-1	2	0	2	11*
CCCCN(C(=O)c1ccc(N(C)S(=O)(=O)c2ccc(C)cc2)cc1)c1c(N)n(CCC)c(=O)[nH]c1=O	1	-1	0	1	-2	0
COc1ccc(C=C2Cc3ccccc3C2=O)cc1	.	0	1	1	3	11*
CCOC(=O)N1CCC(=NNC(=O)c2ccccc2F)CC1	3	-1	3	1	11*	9
CCCCCC(=O)N1C[C@H](O)[C@@H](n2cc(C3CC3)nn2)C[C@@H]1c1ccc(OC)cc1	-1	-2	-3	1	-5	1
O=C(CSc1nnc(Cn2c(=O)sc3ccccc32)n1CCc1ccccc1)N1CCCC1	1	-2	1	1	1	-3
